Most compounds without a hit are left out; they make up all but 14% or so of the library.
A350 autofl – compounds fluorescent in Alexa 350 spectral region; Compound autofluorescence, 340/450 nm, Alexa 350 dye-equivalents; active compounds read high; max dye-equivalent concentration, M; 59,000 tested, 11% active; AID 590; in the data active = max dye-equivalent concentration above about 10 nM; inconclusive = mostly about 1.1 nM to 9.6 nM
AID923 – qHTS Assay for Allosteric/Competitive Inhibitors of Caspase-1: Spectroscopic Profiling in AFC Spectral Region. AID 923, 2007. Potency, µM (top dose mostly 57.5 µM), inactives show at the top dose fluorescence increase, usual class: activators. compound fluorescence, AFC spectral region (405/520 nm). 75,000 tested, 1.1% active; also: potency is read from the fitted curve at half-maximal effect; 0% is about no effect
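Titrations up to 57 uM read every 20 sec for 3 min (405/520 nm) with 50 nM caspase 1 and 5 uM Ac-WEHD-AFC, pH 7.5 HEPES buffer. Fluorescence-vs-time intercept gave baseline, scaled against on-plate AFC standard.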
CRE Fsk mod – alters forskolin-stimulated CRE reporter signaling in CHO cells; Potency, µM (doses to about 38.2 µM), inactives show at the highest dose activity change, negative = inhibition, hits mostly activators; CHO CRE-bla reporter (cAMP response element driving beta-lactamase), forskolin EC10, beta-lactamase ratio; 71,000 tested, 2.5% active; active = well fitted activation curve with a large enough effect in the signal ratio, with a control signal flat, not every such curve was filed as active; inconclusive = small, poorly fitted or top-dose-only effect, or effect the other way, or a change in a side signal; the % refers to the signal ratio; also: potency is read from the fitted curve at half-maximal effect; % of control where 0% means no effect
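qHTS titration format; CRE-bla CHO reporter; stimulus EC10 NKH 477, a water-soluble forskolin. Read: CCF4 460/530 nm ratio. Potency expressed as AC50 for activators or inhibitors.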
4-MU autofl – compounds fluorescent in 4-MU spectral region | 59,000 tested, 11% active | compound autofluorescence, 340/450 nm, 4-MU equivalents; active compounds read high | AID 589 | max dye-equivalent concentration, M; in the data active = max dye-equivalent concentration above about 10 nM; inconclusive = mostly about 1.1 nM to 9.6 nM
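Compounds in 100 mM Tris, pH 8.0, incubated 15 min at room temperature, then fluorescence read at 340 nm excitation/450 nm emission. Signal converted to 4-MU dye-equivalent concentration using an on-plate six-point 4-MU standard curve.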
HADH2 inhib – blocks human hydroxyacyl-CoA dehydrogenase type II; 73,000 tested, 3.4% active; Potency, µM (top dose mostly 57.1 µM), for inactives: at the top dose activity change, negative = inhibition, usual class: inhibitors; recombinant HADH2, NADH fluorescence, beta-hydroxybutyryl-CoA; Q99714; also: potency is read from the fitted curve at half-maximal effect; % is scaled to controls: 0 for no effect and ±100 for the full control effect; nearly all actives have a fitted effect of over 60% in size
Target sequence (Q99714 whole entry, looked up, one chain of several): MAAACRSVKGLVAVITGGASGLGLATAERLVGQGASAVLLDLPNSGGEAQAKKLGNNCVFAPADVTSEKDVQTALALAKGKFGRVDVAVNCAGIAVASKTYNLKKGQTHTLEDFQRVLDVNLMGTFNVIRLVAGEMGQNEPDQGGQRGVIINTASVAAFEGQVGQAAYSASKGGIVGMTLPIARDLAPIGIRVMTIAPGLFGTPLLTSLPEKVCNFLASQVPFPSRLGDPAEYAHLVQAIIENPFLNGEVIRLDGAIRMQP
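Buffer 100 mM Tris-HCl pH 9.0/0.01% Tween-20; HADH2 20 nM; NAD+ 1 mM; beta-hydroxybutyryl-CoA 90 uM (all final). 15 min cpd preincubation, RT.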
HSD17B inhib – inhibitors of human HSD17B10 dehydrogenase. Potency, µM (doses to about 57.1 µM), for inactives: at the highest dose activity change, negative = inhibition, most hits filed as inhibitors. Q99714. 75,000 tested, 7.6% active. recombinant HSD17B10, NADH fluorescence kinetic;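 also: the protocol describes HADH2 (HSD17B10) and not the HSD17B4 of the title; potency is read from the fitted curve at half-maximal effect; % is scaled to controls: 0 for no effect and ±100 for the full control effect; nearly all actives have a fitted effect of over 70% in size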
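His-tagged E. coli-expressed HADH2 at 20 nM in 100 mM Tris-HCl pH 9.0 with 0.01 % Tween-20, preincubated 15 min with compound at room temperature. Reaction with 1 mM NAD+ and 90 uM beta-hydroxybutyryl coenzyme A; NADH fluorescence (360/450 nm) read kinetically over 4 min, last minus first point.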
The depositor's hits bear a star; ! = repeats disagree; [ ] = remark or other dose. Unless noted, calls follow the shape of the dose curve; as a rule, active = well fitted curve in the direction sought with a large enough effect; inconclusive = small, poorly fitted or top-dose-only effect, or another doubt; inactive = no such curve, though single readings can be large; an effect the other way counts as inactive or inconclusive.

Results for O=C1CC(O)(C(F)(F)F)Oc2c1ccc1ccccc21 (centres undefined) ?
AID923: 4.4%; CRE Fsk mod: inconclusive; HADH2 inhib: 20.1%; HSD17B inhib: 25.1µM*

Results for CN(C)Cc1ccccc1-c1nc(N(C)C)c2ccccc2n1 ?
A350 autofl: inactive; AID923: 2.6%; CRE Fsk mod: 3.98µM*; 4-MU autofl: inactive; HADH2 inhib: -0.7%; HSD17B inhib: 6.4%

Results for COc1ccc(C2C(C(N)=O)=C(C)Nc3nc(-c4ccccc4Cl)nn32)c(OC)c1 (centres undefined) ?
AID923: -1.2%; CRE Fsk mod: 9.7%; HADH2 inhib: 0.9%; HSD17B inhib: -5.6%

What do the screens show for `COC(=O)c1sc2nc3c(cc2c1N)C(=O)CC(C)(C)C3`?
A350 autofl: inactive; AID923: -1.5%; CRE Fsk mod: 5.1%; 4-MU autofl: inactive; HADH2 inhib: 1.4%; HSD17B inhib: -6.2%

What do the screens show for `CC(=O)OC[C@@H]1O[C@@H](O/N=C2/C[C@@H](O)[C@@H](O)[C@@H]3[C@@H]4C(=O)N([C@@H](C)c5ccccc5)C(=O)[C@H]4CC[C@@H]23)[C@H](OC(C)=O)[C@H](OC(C)=O)[C@@H]1OC(C)=O`?
AID923: -1.5%[11.5 µM]; HADH2 inhib: -0.6%[11.4 µM]; HSD17B inhib: 4.6%[11.4 µM]

What do the screens show for `CCCn1c(C)nc2c(NCCN(C(C)C)C(C)C)nc(C)nc21`?
AID923: -0.1%; CRE Fsk mod: 3.2%; HADH2 inhib: 0.5%; HSD17B inhib: -1.0%

What do the screens show for `COC(=O)c1nn(-c2ccc(-c3ccccc3)cc2)cc1O`?
AID923: -0.7%; CRE Fsk mod: 14.1%; HADH2 inhib: inconclusive; HSD17B inhib: 31.6µM*

What do the screens show for `COc1cc(NC(=O)c2noc3c2CCC3)c(OC)cc1Cl`?
A350 autofl: 1.71e-08M*; AID923: -0.9%; CRE Fsk mod: -0.9%; 4-MU autofl: 1.5e-08M*; HADH2 inhib: 12.6µM*; HSD17B inhib: 3.98µM*

Results for N#Cc1c(NC(=O)c2ccncc2)sc2c1CCC2 ?
A350 autofl: inactive; AID923: -2.1%; CRE Fsk mod: -5.3%; 4-MU autofl: inactive; HADH2 inhib: 7.94µM*; HSD17B inhib: inconclusive

What do the screens show for `Cc1nc2sc(C(=O)O)c(N)c2c2c1COC(C)(C)C2`?
A350 autofl: inconclusive; AID923: 5.1%; CRE Fsk mod: inconclusive; 4-MU autofl: inconclusive; HADH2 inhib: -10.4%; HSD17B inhib: 4.8%

What do the screens show for `COC(=O)c1ccc(C(NC(=O)OCc2ccccc2)/C(F)=C/[C@@H](C)C(=O)NCc2ccc(OC)c(OC)c2)cc1` (some centres undefined)?
AID923: -0.2%; CRE Fsk mod: 17.0%; HADH2 inhib: 18.5%; HSD17B inhib: -7.5%

How did CC(C)C[C@@H](N)C(=O)Nc1ccc2ccccc2c1 do in these assays?
A350 autofl: inconclusive; AID923: -1.2%[11.5 µM]; CRE Fsk mod: -9.4%[7.6 µM]; 4-MU autofl: inactive; HADH2 inhib: 6.7%[11.4 µM]; HSD17B inhib: 2.4%[11.4 µM]

What do the screens show for `COc1ccc(NC(=O)N(CCN2CCCC2)Cc2cc3cc(OC)c(OC)cc3[nH]c2=O)cc1`?
A350 autofl: 3.76e-08M*; AID923: 5.4%; CRE Fsk mod: -2.9%; 4-MU autofl: 3.92e-08M*; HADH2 inhib: -3.2%; HSD17B inhib: inconclusive

What do the screens show for `CCOC(=O)c1cn(-c2ccccc2)nc1-c1ccncc1`?
A350 autofl: inactive; AID923: -0.8%; CRE Fsk mod: 10µM*; 4-MU autofl: inactive; HADH2 inhib: -1.0%; HSD17B inhib: -15.0%

Results for COc1cccc(C(=O)Nc2ccc(-c3nnc(-c4ccco4)o3)cc2)c1 ?
A350 autofl: 2.45e-08M*; 4-MU autofl: 1.84e-08M*

Results for COc1ccc(CNc2nc(-c3cccnc3)nn2C(=O)c2cccs2)cc1 ?
A350 autofl: 1.55e-08M*; AID923: 3.3%; CRE Fsk mod: 5.01µM*; 4-MU autofl: 2.49e-08M*; HADH2 inhib: inconclusive; HSD17B inhib: inconclusive

Results for CNC(=O)c1cc2c(cn1)[nH]c1ccccc12 ?
A350 autofl: 2.79e-07M*; AID923: -3.0%; CRE Fsk mod: inconclusive; 4-MU autofl: 2.99e-07M*; HADH2 inhib: inconclusive; HSD17B inhib: 31.6µM*

What do the screens show for `COC(=O)c1sc2nc(N3CCCCC3)c3c(c2c1N)CC(C)(C)N(C)C3`?
A350 autofl: 6.64e-07M*; 4-MU autofl: 5.92e-07M*

How did Cc1cc(-c2ccc(Cl)cc2)n2nc(N)nc2n1 do in these assays?
A350 autofl: 5.79e-08M*; AID923: -0.8%; CRE Fsk mod: 12.6µM*; 4-MU autofl: 5.51e-08M*; HADH2 inhib: 31.6µM*; HSD17B inhib: 31.6µM*

What do the screens show for `C[C@@H]1CC2(OC3C[C@@]4(C)C5=CC[C@H]6C(C)(C)C(O[C@@H]7OC[C@@H](O)[C@H](O)[C@H]7O)CC[C@@]67C[C@@]57CC[C@]4(C)C31)OC(O)C1(C)OC21` (some centres undefined)?
AID923: -0.3%; CRE Fsk mod: -11.1%; HADH2 inhib: 5.3%; HSD17B inhib: 5.1%

How did COC(=O)c1ccccc1S(=O)(=O)N(Cc1cc2ccc(OC)cc2[nH]c1=O)CC1CCCO1 (centres undefined) do in these assays?
A350 autofl: inactive; AID923: -1.1%; CRE Fsk mod: 7.4%; 4-MU autofl: inactive; HADH2 inhib: 31.7%; HSD17B inhib: inconclusive

How did O=C(CN1CCOCC1)OCCCC1CCCCC1 do in these assays?
A350 autofl: 4.54e-08M*; AID923: 1.6%; CRE Fsk mod: 13.6%; 4-MU autofl: 3.35e-08M*; HADH2 inhib: -6.9%; HSD17B inhib: -4.1%

How did COc1cc(NC(=O)c2cc3ccccc3o2)c(OC)cc1Cl do in these assays?
AID923: 11.3%; CRE Fsk mod: inconclusive; HADH2 inhib: -5.6%; HSD17B inhib: 31.6µM*

How did COc1cc(C(=O)O)nc2ccccc12 do in these assays?
A350 autofl: inactive; AID923: 1.6%; CRE Fsk mod: 2.2%; 4-MU autofl: inactive; HADH2 inhib: 9.8%; HSD17B inhib: 10.6%

Results for N#CCc1c(C#N)c(N)nc(N2CCN(S(=O)(=O)c3ccccc3)CC2)c1C#N ?
A350 autofl: 1.03e-08M*; AID923: 3.1%; CRE Fsk mod: inconclusive; 4-MU autofl: 1.48e-08M*; HADH2 inhib: 31.6µM*; HSD17B inhib: 25.1µM*

What do the screens show for `CO[C@H]1COC(=O)C/C=C\[C@H](C)[C@@H](NS(=O)(=O)c2ccc(C)cc2)COC(=O)C/C=C\[C@@H]1C`?
AID923: 0.1%[11.5 µM]; HADH2 inhib: 22.9%[11.4 µM]; HSD17B inhib: -0.3%[11.4 µM]

How did CCc1cc(=O)oc2cc(OCC(=O)N(CC)CC)c(Cl)cc12 do in these assays?
AID923: -0.4%; CRE Fsk mod: inconclusive; HADH2 inhib: inconclusive; HSD17B inhib: 25.1µM*

Compound activity deposited in PubChem BioAssay by National Center for Advancing Translational Sciences (NCATS).
